Experimental data as given in PubChem BioAssay (Tox21).
Records with an inconclusive call do not appear. Active and inactive are the calls of the source. Unless noted, calls follow the shape of the dose curve; as a rule, active = well fitted cell-killing curve with a large enough effect in the repeat runs; inconclusive = weak or mixed curves; inactive = no such curve, though single readings can be large or run the other way.

Target: Peroxisome proliferator-activated receptor delta (Homo sapiens) (UniProt Q03181)
Assay: qHTS assay to identify small molecule agonists of the peroxisome proliferator-activated receptor delta (PPARd) signaling pathway (AID 743212; calls by dose curve)
Conditions: HEK293H PPARd-UAS-bla, beta-lactamase FRET ratio, 17 h; series mostly up to 62.6 µM; activation: at the top concentration
Outline: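 Cells expressing a UAS-driven beta-lactamase reporter (PPARd-bla HEK293H) were given test compounds after a 5 h settle and kept at 37 C. Reporter activity was then measured as FRET fluorescence using LiveBLAzer B/G substrate.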
% is scaled to controls: 0 for no effect and ±100 for the full control effect.

Sequence of Peroxisome proliferator-activated receptor delta (Homo sapiens) (Q03181 whole entry, looked up): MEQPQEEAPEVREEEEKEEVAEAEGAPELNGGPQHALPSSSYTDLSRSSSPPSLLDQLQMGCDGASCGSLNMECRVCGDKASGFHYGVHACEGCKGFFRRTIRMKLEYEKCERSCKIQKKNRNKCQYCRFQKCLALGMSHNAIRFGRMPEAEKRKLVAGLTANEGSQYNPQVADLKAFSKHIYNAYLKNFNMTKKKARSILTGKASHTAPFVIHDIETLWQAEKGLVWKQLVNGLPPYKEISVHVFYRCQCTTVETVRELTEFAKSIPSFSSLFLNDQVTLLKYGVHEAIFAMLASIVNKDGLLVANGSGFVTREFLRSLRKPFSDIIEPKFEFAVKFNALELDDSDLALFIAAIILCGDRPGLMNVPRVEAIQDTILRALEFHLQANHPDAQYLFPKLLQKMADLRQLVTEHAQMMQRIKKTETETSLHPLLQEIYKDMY

| Compound | activation |
| --- | --- |
| C=C[C@@H](C)CCC=C(C)C | -1.39% (inactive) |
| CN[C@@H]1[C@@H](O)[C@@H](O[C@@H]2[C@H](O)[C@H](O[C@H]3OC(CN)=CC[C@H]3N)[C@@H](N)C[C@H]2N)OCC1(C)O (some centres undefined) | -1.7% (inactive) |
| CCc1nccnc1C | -2.43% (inactive) |
| CCCCOC(=O)C(=O)OCCCC | -2.15% (inactive) |
| CC(C)COC(=O)CCCCC(=O)OCC(C)C | 0.52% (inactive) |
| Cc1cc(O)c2c(c1)C(=O)c1cccc(O)c1C2=O | -4.35% (inactive) |
| O=CN1CCOCC1 | -0.422% (inactive) |
| O=C1NC2NC(=O)NC2N1 (centres undefined) | 1.36% (inactive) |
| CCOC(=O)CCc1ccccc1 | -1.63% (inactive) |
| Cc1ccccc1OCC1CO1 (centres undefined) | -1.98% [at 81.1 µM] (inactive) |
| O=c1[nH]c(=O)c2[nH]c(=O)[nH]c2[nH]1 | 2.22% [at 13.2 µM] (inactive) |
| Cc1cccc(Nc2ccncc2S(=O)(=O)NC(=O)NC(C)C)c1 | 0.507% (inactive) |
| CC1=CC[C@H](CC=O)C1(C)C | -1.81% (inactive) |
| COc1cccc2sc(N)nc12 | -2.85% [at 81.1 µM] (inactive) |
| CN(C)CCCNCCC#N | -4.97% (inactive) |
| CCC(O)C(C)(C)C (centres undefined) | -2.28% [at 81.1 µM] (inactive) |
| C=CCOC(=O)c1ccc(C(=O)OCC=C)c(C(=O)OCC=C)c1 | -0.985% (inactive) |
| Nc1ccc(/C=C/c2ccc(N)cc2S(=O)(=O)O)c(S(=O)(=O)O)c1 | -0.496% [at 0.55 µM] (inactive) |
| CC(Cl)COP(=O)(OCC(C)Cl)OCC(C)Cl (centres undefined) | -0.871% (inactive) |
| CCNC(=O)NCCCOc1cccc(CN2CCCCC2)c1 | 0.957% (inactive) |
| O=C(c1ccc2c(c1)C(=O)OC2=O)c1ccc2c(c1)C(=O)OC2=O | 0.81% (inactive) |
| NC(=O)NC(=O)Cc1ccccc1 | -1.81% (inactive) |
| CCC1COC(=O)O1 (centres undefined) | 0.984% (inactive) |
| COCC(=O)Nc1c(I)c(C(=O)NCC(O)CO)c(I)c(C(=O)N(C)CC(O)CO)c1I (centres undefined) | -3.65% (inactive) |
| CCS(=O)(=O)CCn1c([N+](=O)[O-])cnc1C | -0.0839% (inactive) |
| NC(=O)NNC(N)=O | -3.14% (inactive) |
| Cc1ccccc1C | -3.79% [at 81.1 µM] (inactive) |

System: not listed separately
Assay: qHTS assay to identify small molecule antagonists of the peroxisome proliferator-activated receptor delta (PPARd) signaling pathway - cell viability counter screen (AID 743213); also: nearly all actives have a fitted effect of over 50% in size
Conditions: PPARd-bla HEK293H viability, CellTiter-Glo luminescence, 17 h; series mostly up to 62 µM; viability change, negative = cytotoxic: at the top concentration
Outline: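 Viability counter-screen, qHTS format: PPARd-bla HEK293H, L165041 300 nM final, 17 h compound exposure at 37 C, CellTiter-Glo luminescence after 30 min RT.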

| Compound | viability change, negative = cytotoxic |
| --- | --- |
| C=C[C@@H](C)CCC=C(C)C | 11.5% (inactive) |
| CCC(=O)c1ccc(O)cc1 | 0.095% (inactive) |
| CN[C@@H]1[C@@H](O)[C@@H](O[C@@H]2[C@H](O)[C@H](O[C@H]3OC(CN)=CC[C@H]3N)[C@@H](N)C[C@H]2N)OCC1(C)O (some centres undefined) | 19.1% (inactive) |
| CCc1nccnc1C | -1.24% (inactive) |
| CCCCOC(=O)C(=O)OCCCC | 13% (inactive) |
| CC(C)COC(=O)CCCCC(=O)OCC(C)C | -14.3% (inactive) |
| Cc1cc(O)c2c(c1)C(=O)c1cccc(O)c1C2=O | -2.71% (inactive) |
| O=CN1CCOCC1 | 11.8% (inactive) |
| OCCCCCCCl | 9.65% [at 80.4 µM] (inactive) |
| C[C@H](CCC(=O)NCC(=O)O)[C@H]1CC[C@H]2[C@@H]3[C@H](O)C[C@@H]4C[C@H](O)CC[C@]4(C)[C@H]3C[C@H](O)[C@]12C | 0.859% (inactive) |
| O=C1NC2NC(=O)NC2N1 (centres undefined) | -0.236% (inactive) |
| CCOC(=O)CCc1ccccc1 | 6.96% (inactive) |
| Cc1ccccc1OCC1CO1 (centres undefined) | 0.725% [at 80.4 µM] (inactive) |
| O=c1[nH]c(=O)c2[nH]c(=O)[nH]c2[nH]1 | -1.61% [at 13.7 µM] (inactive) |
| Cc1cccc(Nc2ccncc2S(=O)(=O)NC(=O)NC(C)C)c1 | 17.7% (inactive) |
| CC1=CC[C@H](CC=O)C1(C)C | 3.64% (inactive) |
| OC(CCN1CCCCC1)(c1ccccc1)c1ccccc1 | 3.72% (inactive) |
| NS(=O)(=O)c1cc2c(cc1Cl)NC(CC1CCCC1)NS2(=O)=O (centres undefined) | 0.698% (inactive) |
| COc1cccc2sc(N)nc12 | -2.13% [at 80.4 µM] (inactive) |

| Compound | viability change, negative = cytotoxic |
| --- | --- |
| CN(C)CCCNCCC#N | 4.96% (inactive) |
| CCC(O)C(C)(C)C (centres undefined) | 1.65% [at 80.4 µM] (inactive) |
| C=CCOC(=O)c1ccc(C(=O)OCC=C)c(C(=O)OCC=C)c1 | 10.6% (inactive) |
| C=C(C)[C@@H]1CC[C@@H](C)C[C@@H]1O | -16.4% (inactive) |
| Nc1ccc(/C=C/c2ccc(N)cc2S(=O)(=O)O)c(S(=O)(=O)O)c1 | -6.12% [at 0.575 µM] (inactive) |
| CC(Cl)COP(=O)(OCC(C)Cl)OCC(C)Cl (centres undefined) | -4.58% (inactive) |
| CCNC(=O)NCCCOc1cccc(CN2CCCCC2)c1 | 2.22% (inactive) |
| Cc1ncc([N+](=O)[O-])n1CC(O)CCl (centres undefined) | 5.08% (inactive) |
| COCCOCCOCCOC | 1.71% (inactive) |
| CCCCC/C=C/CC(=O)OC | 11.7% (inactive) |
| O=C(c1ccc2c(c1)C(=O)OC2=O)c1ccc2c(c1)C(=O)OC2=O | -17.8% (inactive) |
| NC(=O)NC(=O)Cc1ccccc1 | 16.4% (inactive) |
| CCOC(=O)CC(CC(=O)OCC)(OC(C)=O)C(=O)OCC | 9.09% (inactive) |
| CCC1COC(=O)O1 (centres undefined) | 5.94% (inactive) |
| COCC(=O)Nc1c(I)c(C(=O)NCC(O)CO)c(I)c(C(=O)N(C)CC(O)CO)c1I (centres undefined) | 22.5% (inactive) |
| CCS(=O)(=O)CCn1c([N+](=O)[O-])cnc1C | -22.6% (inactive) |
| NC(=O)NNC(N)=O | 0.183% (inactive) |
| Cc1ccccc1C | 18.4% [at 80.4 µM] (inactive) |
